Data taken from PubChem BioAssay (NCATS).
Where “and” joins values, the source holds several entries; their conditions need not be identical. Identical values can stand only once. Unmarked numbers belong to inactive results. Inconclusive results are not listed. Entries that show only a call come without a potency. Calls of active or inactive are those of the source. Unless noted, calls follow the shape of the dose curve; as a rule, active = well fitted curve in the direction sought with a large enough effect; inconclusive = small, poorly fitted or top-dose-only effect, or another doubt; inactive = no such curve, though single readings can be large; an effect the other way counts as inactive or inconclusive.

Legend:
[1] = target: Thyrotropin receptor (Homo sapiens) (UniProt P16473); assay: qHTS Assay for Antagonists of the Thyroid Stimulating Hormone Receptor (AID 488980); also: series mostly up to about 58 µM
Method in brief: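 Inhibition of cAMP raised by EC80 TSH (4 nM final) was read by HTRF, with lysate cAMP competing against cAMP-d2 for cryptate antibody after 30 min at room temperature. The cells were transfected HEK293 held in phosphodiesterase inhibitor RO 20-1724 at 70 uM.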

[2] = target: D(1A) dopamine receptor (Homo sapiens) (UniProt P21728); assay: HTS Assay for Allosteric Agonists of the Human D1 Dopamine Receptor: Primary Screen for Potentiators (AID 488982); also: potency is read from the fitted curve at half-maximal effect
Method in brief: (§1)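 Tetracycline-induced HEK293 T-REx cells force-coupled to calcium signalling were incubated overnight at 30 C and dye-loaded at room temperature. Calcium flux over 180 s after compound addition flagged agonists; a further 180 s read after EC20 dopamine flagged potentiators.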

[3] = target: D(1A) dopamine receptor (Homo sapiens) (UniProt P21728); assay: HTS Assay for Allosteric Agonists of the Human D1 Dopamine Receptor: Primary Screen for Antagonists (AID 488983);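 also: calcium flux response to an EC80 dopamine challenge measured with no-wash dye; nearly all actives have a fitted effect of over 65% in size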; also: potency is read from the fitted curve at half-maximal effect
Method in brief: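 Calcium-flux read-out in inducible HEK293 T-REx cells expressing D1, dye-loaded 30–90 min at room temperature. Kinetic reads: 180 s after compound (agonist phase), then 180 s after an EC80 dopamine challenge.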

[4] = Validation screen for small molecules that induce genotoxicity in human embryonic kidney (HEK293T) cells expressing luciferase-tagged ELG1 (AID 493106)
Method in brief: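 ELG1-luciferase reporter readout (ONE-Glo, 30 min, room temperature) after 16 hr compound treatment at 37 °C of HEK293T cells at 2,000 per well. Rising luminescence flags genotoxic stress.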

[5] = target: Thyrotropin-releasing hormone receptor (Homo sapiens) (UniProt P34981); assay: qHTS for Small Molecule Agonists and Allosteric Enhancers of Human TRH Receptor: Validation Screen for Agonists (AID 493127;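 active = calcium activation more than 3 SD above the typical response in the agonist read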;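 also: intracellular calcium rise by fluo-8 fluorescence before TRH EC20 addition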); settings: TRH receptor agonist cell assay; at 2 µM; active compounds read high
Method in brief: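 Compound-evoked intracellular calcium release in fluo-8-loaded TRHR cells, read kinetically on FDSS (Ex 480/Em 530, 1 s/cycle) after 23 nL pintool transfer. Agonist phase preceded 10 nM TRH EC20 addition.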

[6] = target: D(1A) dopamine receptor (Homo sapiens) (UniProt P21728); assay: HTS Assay for Allosteric Agonists of the Human D1 Dopamine Receptor: Primary Screen for Agonists (AID 488981); also: potency is read from the fitted curve at half-maximal effect
Method in brief: as §1

[7] = target: ATPase family AAA domain-containing protein 5 (Homo sapiens) (UniProt Q96QE3); assay: Validation screen for small molecules that inhibit ELG1-dependent DNA repair in human embryonic kidney (HEK293T) cells expressing luciferase-tagged ELG1 (AID 493107); also: nearly all actives have a fitted effect of over 70% in size; also: potency is read from the fitted curve at half-maximal effect
Method in brief: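 Luciferase read-out, ONE-Glo, 30 min at room temperature, follows 16 h co-exposure at 37 C of compound and the DNA-damaging agent 5-fluorouridine. Cells: HEK293T with ELG1-luciferase fusion, 2,000 per well, DMSO as vehicle.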

[8] = target: ATP-dependent 6-phosphofructokinase (Trypanosoma brucei brucei) (UniProt O15648); assay: qHTS Assay to Find Inhibitors of T. brucei phosphofructokinase: hit validation (AID 492961);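 also: luminescence reports ADP formed as PFK phosphorylates fructose-6-phosphate with ATP; series mostly up to about 51 µM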
Method in brief: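 PFK 1.25 nM, F6P 0.5 mM, ATP 0.1 mM, MgCl2 5 mM, 0.1 M TEA pH 8.0, Tween20 0.01%, BSA 0.1%; 45 min RT. ADP-Glo two-step detection, luminescence. qHTS titration; curve fitting with curve-class categorization.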

D(1A) dopamine receptor (Homo sapiens), sequence (P21728 whole entry, looked up): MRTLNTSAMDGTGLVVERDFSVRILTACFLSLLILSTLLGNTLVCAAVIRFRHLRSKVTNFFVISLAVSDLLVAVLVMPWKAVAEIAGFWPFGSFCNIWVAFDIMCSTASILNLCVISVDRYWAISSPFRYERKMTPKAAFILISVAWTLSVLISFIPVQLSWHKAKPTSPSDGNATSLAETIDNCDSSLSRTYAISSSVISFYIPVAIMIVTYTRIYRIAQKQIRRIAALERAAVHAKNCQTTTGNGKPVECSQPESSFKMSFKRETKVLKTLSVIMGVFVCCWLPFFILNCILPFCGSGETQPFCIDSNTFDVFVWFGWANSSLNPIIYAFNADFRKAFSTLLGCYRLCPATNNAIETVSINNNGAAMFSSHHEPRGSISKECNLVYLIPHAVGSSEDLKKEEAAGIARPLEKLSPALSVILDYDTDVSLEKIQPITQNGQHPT
ATPase family AAA domain-containing protein 5 (Homo sapiens), sequence (Q96QE3 whole entry, looked up, the tested form may be a part): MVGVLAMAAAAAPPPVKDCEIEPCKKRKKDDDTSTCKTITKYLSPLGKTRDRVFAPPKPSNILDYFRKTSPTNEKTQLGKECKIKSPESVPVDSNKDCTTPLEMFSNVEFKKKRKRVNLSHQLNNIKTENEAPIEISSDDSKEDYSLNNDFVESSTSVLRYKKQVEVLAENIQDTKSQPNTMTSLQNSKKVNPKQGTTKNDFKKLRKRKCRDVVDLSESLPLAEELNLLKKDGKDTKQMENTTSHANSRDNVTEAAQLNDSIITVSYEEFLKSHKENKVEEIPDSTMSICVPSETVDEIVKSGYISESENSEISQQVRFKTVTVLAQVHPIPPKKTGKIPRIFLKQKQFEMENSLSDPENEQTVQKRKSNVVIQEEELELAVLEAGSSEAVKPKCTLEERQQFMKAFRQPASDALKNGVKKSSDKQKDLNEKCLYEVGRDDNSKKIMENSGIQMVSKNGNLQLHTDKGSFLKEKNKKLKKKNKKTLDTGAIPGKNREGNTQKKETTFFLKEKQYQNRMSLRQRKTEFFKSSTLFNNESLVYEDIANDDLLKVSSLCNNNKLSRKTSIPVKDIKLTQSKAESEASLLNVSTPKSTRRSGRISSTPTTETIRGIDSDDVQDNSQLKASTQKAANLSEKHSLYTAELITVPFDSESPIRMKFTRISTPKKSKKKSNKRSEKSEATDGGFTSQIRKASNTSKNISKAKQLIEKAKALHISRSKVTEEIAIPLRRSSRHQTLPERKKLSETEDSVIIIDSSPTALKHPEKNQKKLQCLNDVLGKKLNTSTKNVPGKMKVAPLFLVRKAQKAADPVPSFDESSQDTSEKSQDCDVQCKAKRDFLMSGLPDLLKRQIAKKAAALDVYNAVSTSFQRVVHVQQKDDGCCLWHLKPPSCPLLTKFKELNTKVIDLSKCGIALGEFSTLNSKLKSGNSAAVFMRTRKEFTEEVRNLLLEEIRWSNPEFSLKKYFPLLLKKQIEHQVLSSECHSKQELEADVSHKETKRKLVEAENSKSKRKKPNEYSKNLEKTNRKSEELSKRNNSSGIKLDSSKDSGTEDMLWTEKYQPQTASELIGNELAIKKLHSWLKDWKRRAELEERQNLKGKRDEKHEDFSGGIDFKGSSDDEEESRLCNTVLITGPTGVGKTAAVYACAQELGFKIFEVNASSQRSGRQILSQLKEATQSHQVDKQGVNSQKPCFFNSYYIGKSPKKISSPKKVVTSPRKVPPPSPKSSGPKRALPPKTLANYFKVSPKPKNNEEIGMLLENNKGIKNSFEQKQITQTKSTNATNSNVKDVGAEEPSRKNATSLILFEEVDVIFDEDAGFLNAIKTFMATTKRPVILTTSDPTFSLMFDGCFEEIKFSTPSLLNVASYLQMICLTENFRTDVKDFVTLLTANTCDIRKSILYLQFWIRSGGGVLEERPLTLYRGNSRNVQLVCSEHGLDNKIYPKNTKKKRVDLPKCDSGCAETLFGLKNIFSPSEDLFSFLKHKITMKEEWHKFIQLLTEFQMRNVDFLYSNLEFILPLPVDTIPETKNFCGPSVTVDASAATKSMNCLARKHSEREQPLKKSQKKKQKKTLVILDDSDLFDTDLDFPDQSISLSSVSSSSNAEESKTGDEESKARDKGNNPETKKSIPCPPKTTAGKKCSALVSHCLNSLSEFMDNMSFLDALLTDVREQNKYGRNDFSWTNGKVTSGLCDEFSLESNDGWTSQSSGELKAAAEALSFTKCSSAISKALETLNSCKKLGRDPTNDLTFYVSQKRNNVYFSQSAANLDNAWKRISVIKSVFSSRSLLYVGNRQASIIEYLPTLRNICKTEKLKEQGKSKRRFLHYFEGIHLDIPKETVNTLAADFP
Thyrotropin-releasing hormone receptor (Homo sapiens), sequence (P34981 whole entry, looked up): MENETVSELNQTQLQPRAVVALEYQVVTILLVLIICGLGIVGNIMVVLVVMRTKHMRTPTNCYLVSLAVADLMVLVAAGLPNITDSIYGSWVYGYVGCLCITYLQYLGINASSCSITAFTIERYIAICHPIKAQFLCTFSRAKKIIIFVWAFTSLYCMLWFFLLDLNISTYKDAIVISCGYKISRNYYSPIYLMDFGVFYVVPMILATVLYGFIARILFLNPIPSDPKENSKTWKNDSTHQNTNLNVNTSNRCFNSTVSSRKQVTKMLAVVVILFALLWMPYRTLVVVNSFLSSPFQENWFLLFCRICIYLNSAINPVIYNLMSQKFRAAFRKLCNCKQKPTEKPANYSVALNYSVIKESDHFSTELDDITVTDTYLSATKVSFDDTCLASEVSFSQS
Thyrotropin receptor (Homo sapiens), sequence (P16473 whole entry, looked up): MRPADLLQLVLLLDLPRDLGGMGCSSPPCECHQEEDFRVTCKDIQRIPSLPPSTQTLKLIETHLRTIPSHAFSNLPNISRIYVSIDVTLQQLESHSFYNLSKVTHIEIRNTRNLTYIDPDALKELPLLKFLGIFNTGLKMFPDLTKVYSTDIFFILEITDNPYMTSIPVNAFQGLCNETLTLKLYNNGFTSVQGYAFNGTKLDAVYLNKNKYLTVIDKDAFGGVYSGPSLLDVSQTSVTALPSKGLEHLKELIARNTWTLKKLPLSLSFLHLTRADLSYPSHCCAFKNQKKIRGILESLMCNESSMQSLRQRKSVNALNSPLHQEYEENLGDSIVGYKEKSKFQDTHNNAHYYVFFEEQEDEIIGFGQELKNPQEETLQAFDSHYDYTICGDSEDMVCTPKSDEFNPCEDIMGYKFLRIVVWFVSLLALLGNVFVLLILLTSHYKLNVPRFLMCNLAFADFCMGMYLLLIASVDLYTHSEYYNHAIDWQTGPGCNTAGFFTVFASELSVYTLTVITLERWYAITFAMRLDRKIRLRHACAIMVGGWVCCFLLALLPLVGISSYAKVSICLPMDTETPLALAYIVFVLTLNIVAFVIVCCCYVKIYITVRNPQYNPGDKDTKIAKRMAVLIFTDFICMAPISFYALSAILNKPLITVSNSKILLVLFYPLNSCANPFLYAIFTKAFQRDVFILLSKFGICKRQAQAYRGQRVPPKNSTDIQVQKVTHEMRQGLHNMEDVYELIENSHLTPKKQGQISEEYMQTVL
ATP-dependent 6-phosphofructokinase (Trypanosoma brucei brucei), sequence (O15648 whole entry, looked up): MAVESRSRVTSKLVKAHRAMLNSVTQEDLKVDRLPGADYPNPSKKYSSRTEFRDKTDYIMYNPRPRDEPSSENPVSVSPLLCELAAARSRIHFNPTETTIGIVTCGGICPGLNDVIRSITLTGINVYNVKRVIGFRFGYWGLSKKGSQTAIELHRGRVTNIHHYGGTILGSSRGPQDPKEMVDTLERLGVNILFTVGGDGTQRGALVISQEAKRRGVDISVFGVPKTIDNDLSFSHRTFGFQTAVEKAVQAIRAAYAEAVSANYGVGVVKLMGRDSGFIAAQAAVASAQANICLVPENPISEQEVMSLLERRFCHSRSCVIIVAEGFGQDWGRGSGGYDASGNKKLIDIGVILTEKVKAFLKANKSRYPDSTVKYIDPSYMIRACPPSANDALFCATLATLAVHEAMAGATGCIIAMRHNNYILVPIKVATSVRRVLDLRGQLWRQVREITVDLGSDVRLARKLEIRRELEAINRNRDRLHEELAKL

Compound | outcome [1] | Potency [2] | Potency [3] | Potency [4] | activation [5] | Potency [6] | Potency [7] | outcome [8]
COc1cc2c(CCNC(C)=O)c[nH]c2cc1O | inactive | inactive | inactive | inactive | 0.875% |  |  | 
COc1ccc(C(=O)NCc2cccnc2)cc1C(=O)NCc1cccnc1 | inactive |  | inactive | inactive | 0.938% | inactive |  | 
N#CC(C#N)=C(N)/C(C#N)=C/c1ccc(O)cc1 | inactive | inactive | inactive | inactive | 0.25% | inactive |  | 
C[C@]12C=CC(=O)C=C1CC[C@@H]1C2=CC[C@]2(C)[C@@H](C(=O)CN3CCN(c4cc(N5CCCC5)nc(N5CCCC5)n4)CC3)CC[C@@H]12 |  | inactive | inactive | inactive |  | inactive |  | 
O=c1[nH]c(=S)[nH]c(-c2ccccc2)c1Cc1c(O)ccc2ccccc12 |  | inactive | inactive | inactive |  | inactive | inactive | 
N=C(N)c1ccc(N)cc1 | inactive | inactive | inactive | inactive | -2.75% |  | inactive | 
Nc1nc2c(cnn2CCc2ccccc2)c2nc(-c3ccco3)nn12 |  | inactive | inactive |  |  | inactive |  | 
O=C(O)c1ccccc1Nc1cccc(OCc2ccc3ccccc3n2)c1 | inactive | inactive |  | inactive | -5.56% |  | inactive | 
CCCc1c(OCCCOc2ccc(OCC(=O)O)cc2)ccc(C(C)=O)c1O | inactive | inactive |  | inactive |  | inactive | inactive | 
CCCCCCCC/C=C\CCCCCCCC(=O)NCCc1ccc(O)c(O)c1 | inactive | 4.61 µM (active) | inactive |  | 1.94% | inactive |  | 
COc1cccc(OC)c1OCCNCC1CSc2ccccc2O1 (stereo not given) | inactive | inactive | 1.26 µM (active) | inactive | -3.81% | inactive |  | 
CC(O)C(O)[C@H]1CNc2nc(N)[nH]c(=O)c2N1 (stereo not given in full) |  | inactive | inactive | inactive |  | inactive | inactive | inactive
CNc1cc(NS(=O)(=O)c2ccc(N)cc2)nc(NC)n1 | inactive | inactive | inactive | inactive | 0.25% |  |  | 
[N-]=[N+]=Nc1ccc(C(=O)CSC[C@H](NC(=O)CC[C@H](N)C(=O)O)C(=O)NCC(=O)O)cc1 | inactive |  | inactive | inactive | 1.12% | inactive | inactive | 
Cc1ccc([N+](=O)[O-])cc1S(=O)(=O)N(C)C | inactive |  | inactive | inactive | 1.19% and 0.125% | inactive | inactive | 
O=C1OC(=O)C2C3CCC(O3)C12 (stereo not given) | inactive | inactive | inactive |  | 0.938% | inactive | inactive | 

Compound | outcome [1] | Potency [2] | Potency [3] | Potency [4] | activation [5] | Potency [6] | Potency [7] | outcome [8]
CC(=O)SC1CC2=CC(=O)CC[C@]2(C)C2CC[C@@]3(C)C(CC[C@@]34CCC(=O)O4)C12 (stereo not given in full) |  | inactive | inactive | inactive |  | inactive | 7.3 µM (active) | 
COc1cc(C(O)CO)ccc1O (stereo not given) | inactive |  | inactive | inactive | 0.688% | inactive | inactive | 
O[Si](CCCN1CCCCC1)(c1ccc(F)cc1)C1CCCCC1 (stereo not given) | inactive | inactive | inactive | inactive | 5.12% |  | inactive | 
CCCCCCCCCC(=O)NC(CN1CCOCC1)[C@H](O)c1ccccc1 (stereo not given in full) | inactive | inactive | inactive | inactive | 0.812% |  |  | 
OC[C@H]1O[C@H](n2cnc3c(N[C@H]4CCC[C@@H]4O)ncnc32)[C@H](O)[C@@H]1O |  | inactive | inactive |  |  | inactive |  | 
COc1ccc(CCn2nnnc2C2(c3ccc(C)cc3)CC2)cc1 |  | inactive | inactive | inactive |  | inactive | inactive | 
CCc1ccc2c(-c3cccc(Cl)c3)nc(=O)n(CC)c2n1 |  | inactive | inactive | inactive |  | inactive | inactive | 
Cc1nc2n(c(=O)c1CCN1CCC(c3noc4cc(F)ccc34)CC1)CCCC2O (stereo not given) |  | inactive | 1 µM (active) | inactive |  | inactive |  | 
CCCn1c(=O)c2[nH]c(-c3ccc(S(=O)(=O)O)cc3)nc2n(CCC)c1=O | inactive | inactive | inactive | inactive | 0.688% |  | inactive | 
Nc1ccc2c3c(cccc13)C(=O)NC2=O | inactive |  | inactive |  | 87.4% (active) | 11.2 µM (active) | inactive | 
CC(=O)O[C@H]1Cc2ccccc2N(C(N)=O)c2ccccc21 |  | inactive | inactive | inactive |  | inactive | inactive | 
O=C(O)CCC/C=C\C[C@@H]1[C@@H](/C=C/[C@H](O)C2Cc3ccccc3C2)[C@@H](F)C[C@@H]1O |  | inactive | inactive | inactive |  | inactive | inactive | 
CC(C)NC[C@H](O)COc1cccc2ccccc12 |  | inactive | inactive | inactive |  |  | inactive | 
c1ccc(C(NCc2cccnc2)(c2ccccc2)c2ccccc2)cc1 |  | 4.11 µM (active) |  | inactive |  | inactive |  | 
CC[C@@H]1Cc2cc(O)ccc2C2=C1c1ccc(O)cc1C[C@H]2CC |  | 2.59 µM (active) |  | inactive | 6.69% | inactive |  | 
